# A selection: hits, their analogues and other compounds. The true share with any hit is near 19%.
# SW480 rereplic = DNA re-replication induction in SW480 cells | SW480 DNA re-replication, Hoechst DNA content imaging, 48 h | Potency, µM (series often up to 46.1 µM), inactives show top-dose re-replication activation, most hits filed as activators | 340,000 tested, 1.8% active; note: potency is the fitted concentration of half-maximal effect; % of control where 0% means no effect; nearly all actives have a fitted effect of over 55% in size
#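 First, 250 cells per well were seeded. Next, compound or vehicle (23 nL) was pinned in, plates sat 48 hr at 37 C. Finally Hoechst was added for 40 min before fluorescence scanning.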
# Chronic BCR inh = chronic active BCR signaling inhibition; Potency, µM (top dose mostly 46.1 µM), for the others: at the top dose activity change, negative = inhibition, usual class: inhibitors; 340,000 tested, 0.05% active; ABC-DLBCL IkBa-CBG/CBR reporter, luminescence ratio, 4 h; active = well fitted inhibition curve with a large enough effect in the signal ratio, with a control signal flat, not every such curve was filed as active; inconclusive = small, poorly fitted or top-dose-only effect, or effect the other way, or a change in a side signal; the % refers to the signal ratio;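 note: potency is the fitted concentration of half-maximal effect; plate controls were basal doxycycline-induced cells for no effect and cells given 10 µM MG132 for full effect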
#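 TMD8 ABC-DLBCL cells carrying doxycycline-inducible green luciferase fused to IkappaBalpha plus unfused red luciferase were exposed to compounds (up to 46 uM) for 4 hrs at 37C. Activity came from the overlap-corrected green/red luminescence ratio.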
# DT40 TDP1 no CPT = qHTS for Inhibitors of human tyrosyl-DNA phosphodiesterase 1 (TDP1): qHTS in cells in absence of CPT. 420,000 tested, 15% active. DT40 Tdp1-/- hTDP1 cells, no CPT, ATP luminescence, 48 h. AID 686978, 2013. Potency, µM (highest dose often 46.2 µM), for the others: top-dose activity change, negative = growth inhibition, actives largely listed as inhibitors; note: potency is the fitted concentration of half-maximal effect; % is set by controls: 0 for no effect and ±100 for the full control effect; nearly all actives have a fitted effect of over 55% in size
#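 Stably hTDP1-transfected Tdp1-null chicken DT40 cells were treated with library compounds minus camptothecin and grown for at least 48 hr at 37 °C, after which cellular ATP was quantified by luminescence.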
# DT40 TDP1 CPT = growth inhibition of DT40 Tdp1-/-;hTDP1 cells with camptothecin (screen for TDP1 inhibitors); AID 686979; 420,000 tested, 12% active; Potency, µM (titrated, usually from 46.2 µM), without a hit: top-dose activity change, negative = growth inhibition, usual class: inhibitors; chicken DT40 Tdp1-/-;hTDP1 cells + 20 nM CPT, ATP luminescence, 48 h; note: potency is the fitted concentration of half-maximal effect; % is set by controls: 0 for no effect and ±100 for the full control effect; nearly all actives have a fitted effect of over 55% in size
#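 Chicken DT40 Tdp1-/- cells stably complemented with human TDP1 were seeded at 400 cells/well in medium containing 20 nM camptothecin, exposed to pin-transferred compounds, and grown at 37 °C for at least 48 hr. Viability was read as ATP luminescence.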
# IL1B secr inh = inhibitors of inflammasome signaling (IL-1 beta secretion); THP-1 LPS/ATP IL-1B secretion, AlphaLISA, 16 h; active compounds read low; 360,000 tested, 4.7% active; activity change, % at 57.5 µM; in the data active = activity change below about -50%; inconclusive = mostly about -30% to -49%; note: % is set by controls: 0 for no effect and ±100 for the full control effect
#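 Secreted IL-1B measured by AlphaLISA bead assay after 16 h compound exposure of THP-1 cells; compounds (final up to 57.5 uM) added 1 h before LPS (250 ng/mL) and ATP (1.25 mM) stimulation; lower signal means less secretion.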
# MCF10A rerep = induces DNA re-replication in MCF 10a normal breast cells. AID 624296. 350,000 tested, 2.9% active. Potency, µM (series often up to 46.1 µM), for the others: at the highest dose activity, positive = re-replication, hits mostly activators. MCF 10A DNA re-replication, Hoechst nuclear intensity, 48 h; note: potency is the fitted concentration of half-maximal effect; % of control where 0% means no effect; nearly all actives have a fitted effect of over 50% in size
# An asterisk follows results filed as active; ? = inconclusive; · = not tested or not shown; ! = a repeat was not active; [ ] = dose if it differs, or a comment. Unless noted, calls come from the whole dose curve; as a rule, active = well fitted curve in the direction sought with a large enough effect; inconclusive = small, poorly fitted or top-dose-only effect, or another doubt; inactive = no such curve, though single readings can be large; an effect the other way counts as inactive or inconclusive.
SMILES,SW480 rereplic,Chronic BCR inh,DT40 TDP1 no CPT,DT40 TDP1 CPT,IL1B secr inh,MCF10A rerep
CSc1nc(Cl)c(Cc2ccc(OC(C)C)cc2)c(N(C)C)n1,13%,27%,16µM*,?,5,?
COCC(=O)Nc1cc(C(=O)N2CCN(c3ccccc3)CC2C)c2c(c1)nc(-c1ccncc1)n2C (configuration not stated),·,·,-15%,-6%[9.04 µM],·,·
Cc1c(C#N)c(NC(=O)COC(=O)c2cc(Cl)c3c(c2)OCCCO3)n(Cc2ccco2)c1C,·,·,-2%,?,·,·
CCCC1=Nc2cc(C(=O)N3CCC(C)CC3)ccc2Sc2ccc(C)cc21,·,·,-21%,-4%,·,·
C=Cc1ccc(Cn2c(C)c(CNCc3cccc(Br)c3)c(C(=O)O)c2C)cc1,·,·,-13%,5%,·,·
CCCCN1C(=O)C(O)(c2c(C)[nH]c3ccccc23)c2ccccc21 (configuration not stated),·,·,5.8µM*,5.8µM*,·,·
CCn1c(=O)[nH]c2cc(C(=O)N3CCN(c4ccccc4)CC3)ccc2c1=O,2%,21%,?,?,9,7%
Cn1cc(S(=O)(=O)N2CCCCCC2)cc1C(=O)N1CCN(c2cccc(Cl)c2)CC1,·,·,?,15µM*,·,·
COC(=O)c1ccc(CSc2ncnc3c2sc2nc(N4CCOCC4)c4c(c23)CCCC4)o1,8%,·,18µM*,?,-12,?
CCn1c(CCNC(=O)c2cccs2)nnc1SCC(=O)Nc1cccc(Cl)c1,1%,·,-12%,0%,-21,2%
CNC(=O)c1nnsc1S(=O)(=O)c1ccc(Cl)cc1,1µM*,?,1.5µM*,0.73µM*,-98*,1.5µM*
O=c1oc(CCO)cc2ccccc12,-26%,3%,5%,-14%,0,4%
COc1ccc(NC(C)=O)c([N+](=O)[O-])c1[N+](=O)[O-],?,·,?,?,-69*,?
CN1C(=O)/C(=C\C(=O)c2cccs2)c2ccccc21,-71%,?,9.2µM*,13µM*,-103*,?
CN(CC(=O)N1CCN(Cc2ccccc2)CC1)C(=O)Cc1cccc2ccccc12,4%,0%,13µM*,13µM*,0,13%
COc1ccc(-c2noc(N3CCC(C(=O)NCc4ccc(F)cc4)CC3)n2)cc1,2%,?,?,-28%,26,11%
COCCNC(=O)C1(C)CCCN(C(=O)c2ccc(C)c(F)c2)C1 (configuration not stated),·,·,-3%,-29%,7,·
Fc1cccc2sc(Nc3nc4ccccc4s3)nc12,3%,?,12µM*,?,0,?
Nc1c(Cl)ncnc1NCCc1ccc(O)cc1,?,-2%,5.8µM*,13µM*,7,1%
CC(C)(C)c1nnc(NC(=O)Nc2ccc(Cl)cc2)s1,-44%,?,16µM*,?,4,0%
O=C(NC1CCCCC1)C(=S)N1CCCC1,-33%[1.84 µM],1%,3%,-10%,5,-26%
COc1ccc([N+](=O)[O-])cc1NS(=O)(=O)c1ccc(C)cc1,1%,-1%,?,-17%,8,2%
Cc1ccc(NC(=O)c2ccc([N+](=O)[O-])s2)cc1S(=O)(=O)N1CCOCC1,?,1%,16µM*,16µM*,43,1%
CCN(CCCNC(=O)CSc1cc(=O)n(CC)c2ccccc12)c1cccc(C)c1,·,·,21µM*,21µM*,·,·
CCCCOc1ccccc1C1C(C(=O)OC)=CN(CC)C=C1C(=O)OC,12µM*,?,?,?,-26,?
SMILES,SW480 rereplic,Chronic BCR inh,DT40 TDP1 no CPT,DT40 TDP1 CPT,IL1B secr inh,MCF10A rerep
CCC(=O)c1ccc(OC)c(OC)c1OCc1ccccc1,-5%,·,?,-4%,-7,-3%
O=c1[nH]c2c(-c3nc(-c4ccc(F)cc4)cs3)c(O)cn2c2ccc(Br)cc12,·,·,-10%,-25%,·,·
COC(=O)[C@H](CC(C)C)NS(=O)(=O)NC(=O)OC(C)(C)C,·,·,0%,-15%,·,·
N#CC1=C(N)C(C#N)(C#N)C(c2cccnc2)C2CC(c3ccccc3)CC=C12 (configuration not stated),11%,?,21µM*,16µM*,4,?
Cc1cc(N/N=C/c2ccccc2)nc(NCc2ccccc2)n1,?,?,2.6µM*,4.6µM*,-4,?
COc1ccc(OC)c(/C=C/C(=O)NCCc2nc3ccccc3[nH]2)c1,1%,?,12µM*,7.3µM*,6,-1%
Cn1nc(-c2ccccc2)cc1NC(=O)Nc1ccc(C(C)(C)C)cc1,58%,2%,?,?,-54*,4%
COc1ccccc1CNCCS(=O)(=O)NCc1ccccc1,-16%,·,?,-22%,-1,-6%
Cc1ccccc1-c1cccc(CN2CCc3nnc(C(C)NC(=O)c4cccnc4)n3CC2)c1 (configuration not stated),·,·,-5%,-5%,·,·
CCOC(=O)[C@]12CCC=C1N(Cc1ccc3c(c1)OCO3)C(=O)[C@H](CC(=O)N1CCC(c3ccccc3)CC1)C2,·,·,16µM*,?,?,·
CN(C)CC(=O)Nc1ccc2c(c1)[C@H]1C[C@H](CC(=O)NCc3ccc4c(c3)OCO4)O[C@H](CO)[C@H]1O2,·,·,-15%,-3%,18,·
COc1ccccc1COn1c(=O)c(-c2ccco2)[n+]([O-])c2ccccc21,15%,8%,18µM*,15µM*,-7,6%
COc1ccc(OCCN2C(=O)c3cccc(N)c3C2=O)cc1,?,-26%,-15%,0%,39,?
CN(C)CCNc1nc2sc3c(c2c(=O)n1-c1ccccc1)CCCCC3,-1%,0%,?,2%,·,?
CC[C@H](C)[C@H](NC(=O)[C@H](CCCN=C(N)N)NC(=O)[C@H](CCCN=C(N)N)NC(=O)[C@H](CC(C)C)NC(=O)[C@H](Cc1ccccc1)NC(=O)CNC(=O)CN)C(=O)N[C@@H](CCCN=C(N)N)C(=O)N1CCC[C@H]1C(=O)N[C@@H](CCCCN)C(=O)N[C@@H](CC(C)C)C(=O)N[C@@H](CCCCN)C(=O)O,·,·,-8%[4.12 µM],2%[4.12 µM],·,·
CCCCN(C(=O)c1cc(S(=O)(=O)N2CCCCCC2)ccc1OC)c1ccccc1,?,-16%,?,?,-81*,?
